From PubChem BioAssay (NCATS)
Records with an inconclusive call do not appear. Entries that show only a call come without a potency. Calls of active or inactive are those of the source. The call rests on the fitted dose curve; in most records, active means well fitted inhibition curve with a large enough effect; inconclusive means small, poorly fitted or top-dose-only effect; inactive means flat fitted curve, though single readings scatter.

These molecules were tested against Aldehyde dehydrogenase, mitochondrial (Homo sapiens) (UniProt P05091) (assay: qHTS for Inhibitors of the Aldehyde Dehydrogenase Family (ALDH2) Primary screen (AID 2061308; further: nearly all actives have a fitted effect of over 55% in size)). Conditions: ALDH2 enzyme inhibition qHTS, 1536-well; series mostly up to 56 µM.

Compound | Potency
O=C(Nc1cc(C(F)(F)F)ccc1Cl)C(O)Cc1ccccc1 (configuration not stated) | inactive
CC(C)c1cccc2c(-c3ccccc3)cc(-c3ccc(-c4ccc(C(=O)O)cc4)[nH]3)nc12 | inactive
COC(=O)c1ccccc1NC(=O)c1ccccc1OC(F)F | inactive
COc1ccc(OC)c(C2=Nn3c(nnc3-c3ccc(OC)c(OC)c3)SC2)c1 | inactive
CC1(C)CC[C@]2(C(=O)O)CC[C@]3(C)C(=CCC4[C@@]5(C)C[C@@H](O)[C@H](O)[C@@](C)(CO)C5CC[C@]43C)C2C1 (some centres not stated) | inactive
O=C(Nc1nnc(-c2ccncc2)s1)Nc1cc(C(F)(F)F)ccc1F | inactive
CCOc1ccc(CCNC(=O)C2=C(C)OCCO2)cc1OCC | inactive
CCCCNc1nc(C)nc2c1nc(-c1ccccc1)n2CC(C)(C)CN(C)C | inactive
COc1ccc(-c2nnc3n2N=C(c2ccccc2OC)CS3)c(OC)c1 | inactive
O=C(Cn1nc(-c2ccc3c(c2)OCO3)ccc1=O)NCCc1ccccc1 | inactive
Cc1cc(C)nc(NC(=S)N2CCN(c3nccc4occc34)CC2)c1 | inactive
CCC(=O)NC(C)c1cc(Cl)c2cccnc2c1O (configuration not stated) | inactive
COc1cccc(C2=Nn3c(nnc3-c3cc(OC)ccc3OC)SC2)c1 | inactive
CSc1ccccc1-c1ncc(C)c(NCc2ccc(-c3cccnc3)cc2)n1 | inactive
Oc1ccc(-c2ccccc2F)c2cccnc12 | inactive
Cc1nc(CN=C2NC3=C(C(=O)CCC3)C(c3[nH]ncc3Cl)N2)cs1 (configuration not stated) | inactive
COc1cc(O)c(C(CC(=O)N2CCCC(C)(C)C2)c2ccc3c(c2)OCO3)c(OC)c1 (configuration not stated) | inactive
